RECQ1 inh – RECQ1 (human) helicase inhibition; P46063; AID 2549; 240,000 tested, 0.54% active; RECQ1 DNA unwinding, red fluorescence kinetic read; Potency, µM (doses to about 57.3 µM), without a hit: at the highest dose activity, negative = inhibition, hits mostly inhibitors;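 also: plate controls were vehicle for no effect and no enzyme for full effect; nearly all actives have a fitted effect of over 30% in size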
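50 nM RECQ1T1 preincubated 15 min with compound in Tris pH 8.0 buffer with MgCl2, DTT, Tween-20 and 2.5 ug/ml poly(dI-dC); started with 200 nM TAMRA/BHQ-2 forked duplex and 2 mM ATP. Unwinding read as fluorescence (525/598 nm), two reads 2 h apart.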
GCN5L2 inh – GCN5L2 (KAT2A) acetyltransferase inhibition; Q92830; GCN5L2 HAT assay, ThioGlo1 CoA-SH fluorescence; Potency, µM (top dose mostly 58.9 µM), for inactives: at the highest dose activity change, negative = inhibition, actives largely listed as inhibitors; 390,000 tested, 0.21% active
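qHTS, 1536-well. 20nM enzyme, pH 7.5 HEPES/EDTA/Tween-20 buffer; 15 min compound preinc., RT. Start: 75uM H3(1-25), 70uM AcCoA, 50uM ThioGlo1. Read Ex340/Em540 at t=0 (autofluorescence flag) and t=20 min.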
TDP1 block – blocks human tyrosyl-DNA phosphodiesterase 1. Q9NUW8. recombinant TDP1, AlphaScreen DNA substrate cleavage. Potency, µM (titrated, usually from 130 µM), inactives show at the top dose activity change, negative = inhibition, usual class: inhibitors. 350,000 tested, 0.28% active. AID 485290; also: nearly all actives have a fitted effect of over 40% in size
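Signal: AlphaScreen proximity between streptavidin donor and anti-FITC acceptor beads on intact substrate. Reaction: Tdp1 1 nM, substrate 15 nM final, 5 min RT after 15 min compound preincubation.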
BLM inh – inhibitors of human Bloom syndrome helicase BLM; P54132; recombinant BLM DNA unwinding, fluorescence dequenching; Potency, µM (titrated, usually from 56.1 µM), inactives show top-dose activity change, negative = inhibition, usual class: inhibitors; 350,000 tested, 0.2% active;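 also: plate controls were vehicle for no effect and no enzyme for full effect; nearly all actives have a fitted effect of over 35% in size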
Target sequence (P54132 whole entry, looked up): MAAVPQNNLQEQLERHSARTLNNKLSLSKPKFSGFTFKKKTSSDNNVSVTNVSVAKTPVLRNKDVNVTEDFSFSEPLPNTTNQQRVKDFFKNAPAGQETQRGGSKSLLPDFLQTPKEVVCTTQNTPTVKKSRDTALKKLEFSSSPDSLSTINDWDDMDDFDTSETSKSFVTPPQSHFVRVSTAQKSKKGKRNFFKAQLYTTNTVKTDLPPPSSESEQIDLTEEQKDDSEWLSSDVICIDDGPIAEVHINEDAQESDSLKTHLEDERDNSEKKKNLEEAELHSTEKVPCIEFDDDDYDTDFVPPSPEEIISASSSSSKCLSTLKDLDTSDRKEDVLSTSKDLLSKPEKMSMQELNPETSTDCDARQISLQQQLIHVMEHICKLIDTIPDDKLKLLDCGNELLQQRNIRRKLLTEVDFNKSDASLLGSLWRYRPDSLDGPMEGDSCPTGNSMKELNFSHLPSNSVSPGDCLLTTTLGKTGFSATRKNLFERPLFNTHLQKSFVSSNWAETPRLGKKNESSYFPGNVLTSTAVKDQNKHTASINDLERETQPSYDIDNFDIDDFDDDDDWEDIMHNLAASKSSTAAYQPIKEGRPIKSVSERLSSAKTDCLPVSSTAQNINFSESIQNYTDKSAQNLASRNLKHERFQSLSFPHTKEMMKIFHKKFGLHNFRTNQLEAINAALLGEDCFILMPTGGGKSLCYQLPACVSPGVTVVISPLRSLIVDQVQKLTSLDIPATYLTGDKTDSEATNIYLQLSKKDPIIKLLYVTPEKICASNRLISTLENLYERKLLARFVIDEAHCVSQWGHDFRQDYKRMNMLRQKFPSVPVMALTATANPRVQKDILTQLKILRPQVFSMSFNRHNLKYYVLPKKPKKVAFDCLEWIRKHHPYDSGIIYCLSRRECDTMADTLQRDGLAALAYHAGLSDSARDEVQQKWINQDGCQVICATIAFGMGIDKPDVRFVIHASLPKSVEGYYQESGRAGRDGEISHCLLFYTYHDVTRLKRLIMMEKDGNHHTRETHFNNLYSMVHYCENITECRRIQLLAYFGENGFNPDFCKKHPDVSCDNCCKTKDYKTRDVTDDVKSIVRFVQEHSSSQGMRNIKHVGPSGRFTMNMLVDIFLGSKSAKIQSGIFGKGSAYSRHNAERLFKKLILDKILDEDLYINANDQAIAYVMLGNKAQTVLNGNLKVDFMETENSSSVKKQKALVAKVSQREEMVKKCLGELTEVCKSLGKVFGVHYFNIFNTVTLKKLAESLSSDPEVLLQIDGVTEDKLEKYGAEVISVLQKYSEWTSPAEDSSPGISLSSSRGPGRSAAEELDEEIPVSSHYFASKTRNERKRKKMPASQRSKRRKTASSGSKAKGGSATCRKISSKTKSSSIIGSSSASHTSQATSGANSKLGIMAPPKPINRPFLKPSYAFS
APE1 inh-1 – APE1 (human) endonuclease inhibition; AID 2517; Potency, µM (highest dose often 65.8 µM), inactives show at the highest dose activity change, negative = inhibition, actives largely listed as inhibitors; recombinant APE1, TAMRA/BHQ-2 abasic DNA cleavage fluorescence; 350,000 tested, 0.35% active;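 also: plate controls were vehicle for no effect and reference inhibitor for full effect; nearly all actives have a fitted effect of over 55% in size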
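Substrate: short duplex with […] THF abasic site, 5'-TAMRA and 3'-BHQ-2, 50 nM final. APE1 at 0.75 nM, preincubated 15 min RT with compound. Fluorescence increase from first to third read measured activity.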
DNA dye displace – displaces fluorescent dye from DNA, flagging APE1 artifacts; DNA fluorescent dye displacement counterscreen, fluorescence; 480 tested, 7% active; shares compounds with APE1 inh-1; Potency, µM (titrated, usually from 28.5 µM), without a hit: top-dose activity change, negative = inhibition, hits mostly inhibitors; AID 2564;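 also: loss of thiazole orange fluorescence as the dye is displaced from duplex DNA; 0% = ThO with dsDNA and no compound and -100% = ThO without dsDNA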
Endo IV inh – counter-screen for APE1 inhibitors: inhibitors of E. coli endonuclease IV. E. coli Endo IV, fluorogenic AP-site DNA cleavage. AID 2565. shares compounds with APE1 inh-1. 560 tested, 4% active. Potency, µM (highest dose often 27.1 µM), for inactives: top-dose activity change, negative = inhibition, usual class: inhibitors;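 also: plate controls were uninhibited enzyme wells for no effect and no enzyme buffer wells for full effect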
APE1 inh-2 – confirmation of inhibitors of human APE1 endonuclease | shares compounds with APE1 inh-1 | purified APE1, fluorogenic abasic-site DNA cleavage | Potency, µM (top dose mostly 57.1 µM), inactives show top-dose activity change, negative = inhibition, usual class: inhibitors | 750 tested, 44% active | AID 2572; also: nearly all actives have a fitted effect of over 30% in size
APE1 FP inh – APE1 (human) DNA binding inhibition, fluorescence polarization. shares compounds with APE1 inh-1. APE1 binding to TAMRA-labelled double-stranded DNA, fluorescence polarization displacement. Potency, µM (highest dose often 28.5 µM), without a hit: at the top dose activity, negative = inhibition, hits mostly inhibitors. 480 tested, 7% active. AID 2573
Numbers without * were called inactive; i = inactive; ? = inconclusive; / = no result shown; [ ] = another dose, or the depositor's remark. The list is not random: actives were taken first. Their share in the collection is about 0.87%. Calls follow the shape of the dose curve; as a rule, active = well fitted curve in the direction sought with a large enough effect; inconclusive = small, poorly fitted or top-dose-only effect, or another doubt; inactive = no such curve, though single readings can be large; an effect the other way counts as inactive or inconclusive. Unless noted, % is scaled to controls: 0 for no effect and ±100 for the full control effect; potency is read from the fitted curve at half-maximal effect.

SMILES | RECQ1 inh | GCN5L2 inh | TDP1 block | BLM inh | APE1 inh-1 | DNA dye displace | Endo IV inh | APE1 inh-2 | APE1 FP inh
NC(=O)Cn1c(=O)n(Cc2ccco2)c(=O)c2c3c(sc21)CCCCC3 | ? | -28% | / | ? | ? | ? | 3% | 10µM* | ?
c1ccc(-c2ccccc2OCCCN2CCCCCC2)cc1 | i | 20% | 0% | 20% | -4% | / | / | / | /
COc1ccc(Br)cc1CNc1ccc2[nH]c(=O)[nH]c2c1 | i | -3% | 8% | -6% | 1% | / | / | / | /
COC(=O)c1ccc2c(c1)C(C)(C)C(/C=C/c1ccc(OC)c(OC)c1OC)=[N+]2C | ? | -6% | 6% | -18% | -6% | / | / | / | /
CC(C)(C)NC(=O)c1cc(F)c(F)cc1Cl | i | -1% | 6% | -14% | 7.1µM* | -8% | 4% | ? | -6%
Cc1nc2c(C(=O)NCCc3ccccc3)cnn2c(C)c1Cc1c(F)cccc1Cl | / | 1% | 8% | -1% | / | / | / | / | /
Cc1cc2cc(CNC(=O)c3ccc(S(=O)(=O)N4CCCCC4)cc3)ccc2n1C | 4% | -21% | -7% | -1% | -2% | / | / | / | /
CCOc1ccccc1NC(=O)CN1CCCCCC1 | / | 1% | 14µM* | -8% | 7% | / | / | / | /
N#C/C(=C/c1cccn1-c1cccc(C(=O)O)c1)c1ccc(F)cc1 | -1% | -22% | / | -14% | 25µM* | 7% | 12% | ? | -23%
C=C(C)CCOC(=O)C(CC(=O)O)NCc1ccco1 (configuration not stated) | -5% | -5% | / | -4% | ? | / | / | ? | /
CCCCCCC/C=C\CCCCCCCCC(=O)O | ? | 8.9µM* | -12%[56.1 µM] | / | 0% | / | -22%[57.1 µM] | -67% | /
COc1cccc(-c2ccc3ncnc(NCCNC(C)=O)c3c2)c1 | 9% | -12% | / | 8% | -1% | / | / | / | /
O=c1ccn(CCc2c[nH]c3ccccc23)c2c1CCCC2 | -2% | 8% | 8% | 8% | 0.079µM* | -5% | -5% | -7%[24.4 µM] | 4%
CN(C)C(=O)c1ccc(-c2ccc3ncnc(NCc4cccs4)c3c2)cc1 | -7% | -15% | / | -5% | 10µM* | ? | -77%[57.1 µM] | 7.9µM* | 22%[57.1 µM]
CC1=CCC2C(=O)N(c3nc4ccccc4n3C)C(=O)C2C1 (configuration not stated) | -12% | / | 40µM* | 3% | ? | / | / | 40µM* | /
CC(=O)c1ccc(/C=C/c2nc3ccccc3n2C)o1 | -18% | 11µM* | 8% | -8% | ? | / | / | / | /
O=C(Nc1cc(C(=O)Nc2ccc(S(=O)(=O)O)cc2S(=O)(=O)O)cc(C(=O)Nc2ccc(S(=O)(=O)O)cc2S(=O)(=O)O)c1)Nc1cc(C(=O)Nc2ccc(S(=O)(=O)O)cc2S(=O)(=O)O)cc(C(=O)Nc2ccc(S(=O)(=O)O)cc2S(=O)(=O)O)c1 | -1% | -20% | 5µM* | ? | 7.9µM* | / | ? | 2.5µM* | /
C=Cc1cc2c(s1)c1cnn(Cc3ccccc3F)c(=O)c1n2C | / | / | -2% | / | / | / | / | / | /
CCn1c(CSc2nnc(-c3cccnc3)n2-c2ccccc2C)nc2cc(C(=O)O)ccc21 | 32µM* | 0% | -3% | -16% | ? | / | / | / | /
Cc1ccc(CN2C(=O)CN(C3CCC(C)CC3)C(=O)C2c2ccc(F)cc2)cc1 (configuration not stated) | / | -6% | 5% | -6% | / | / | / | / | /
CCn1cc(C(=O)NCc2ccco2)c(=O)c2cc(F)c(N3CCN(C(=O)c4ccco4)CC3)cc21 | -26% | -17% | 40µM* | -22% | ? | / | / | ? | /
O=C(N/N=C/c1ccncc1)c1cc2ccccc2o1 | -1% | -5% | 5% | 6% | 0% | / | / | / | /
C=C1C=C(C(F)F)n2ncc(C(=O)NCc3ccccc3Cl)c2N1 | / | / | / | / | 40% | / | / | / | /
Cc1c(Br)c(O)c(Br)c2sc(=O)oc12 | 22µM* | -25% | -6% | -15% | ? | 4% | 16% | -7%[24.4 µM] | 1%
CCN1CCN(Cc2c(O)ccc3c(=O)c(Oc4ccccc4Cl)c(C(F)(F)F)oc23)CC1 | / | -10% | 0% | 0% | / | / | / | / | /
SMILES | RECQ1 inh | GCN5L2 inh | TDP1 block | BLM inh | APE1 inh-1 | DNA dye displace | Endo IV inh | APE1 inh-2 | APE1 FP inh
CCc1nc2ccc(C(=O)NCCc3ccc(OC)c(OC)c3)cc2nc1CC | / | -5% | 7% | 2% | 58% | / | / | / | /
C=CCN(CC=C)C(=S)Nc1ccc2nsnc2c1 | -4% | -18% | 3% | 3.5µM* | -12% | / | / | / | /
NC(=O)c1ccc2nc(NC(=O)c3ccc(N)cc3)sc2c1 | -22% | -10% | 79µM* | -9% | -4% | / | / | ? | /
CCC(=O)Nc1ccc(NC(=S)NC(=O)/C=C/c2ccco2)cc1 | / | -16% | / | -9% | -37% | / | / | / | /
O=C(O)c1ccc2nc(-c3ccco3)c(-c3ccco3)nc2c1 | -14% | -17% | -11% | -1% | ? | / | / | / | /
Cc1ccc(C)n1-c1ccc(C(=O)O)cc1 | -6% | ? | 7.9µM* | 49% | 14µM* | / | / | 13µM* | /
CCCOCc1cc(CN2CCN(c3cccc(Cl)c3)CC2)c(O)c2ncccc12 | / | -13% | 13% | -7% | / | / | / | / | /
CCOc1ccc(NC(=O)Nc2ccc3nsnc3c2)cc1 | i | -1% | -2% | -5% | ? | / | / | / | /
